Measured values from PubChem BioAssay AID2221 (Broad Institute, 2009).
Values joined by “and” are separate entries in the source; they are usually repeats but may differ in a detail not shown here. Identical values can stand only once. Among all 290,000 compounds or so, about 2,200 (0.76%) were called active. Rule as the data show it: active = inhibition above about 30%; inconclusive = no clear call, values can overlap the other calls; inactive = below that. The sample as a whole holds a higher share of actives than the screen did.

Biological target: Protein RecA (Mycobacterium tuberculosis (strain ATCC 25618 / H37Rv)) (UniProt P9WHJ3)
Assay: Mtb RecA intein splicing inhibitors, primary screen, biochemical, fluorescence, HTS (AID 2221);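 also: 0% = vehicle wells and 100% = reference inhibitor control wells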
Settings: cell-free RecA intein splicing, hits give high values, concentration not given here

Protein RecA (Mycobacterium tuberculosis (strain ATCC 25618 / H37Rv)), sequence (P9WHJ3 whole entry, looked up): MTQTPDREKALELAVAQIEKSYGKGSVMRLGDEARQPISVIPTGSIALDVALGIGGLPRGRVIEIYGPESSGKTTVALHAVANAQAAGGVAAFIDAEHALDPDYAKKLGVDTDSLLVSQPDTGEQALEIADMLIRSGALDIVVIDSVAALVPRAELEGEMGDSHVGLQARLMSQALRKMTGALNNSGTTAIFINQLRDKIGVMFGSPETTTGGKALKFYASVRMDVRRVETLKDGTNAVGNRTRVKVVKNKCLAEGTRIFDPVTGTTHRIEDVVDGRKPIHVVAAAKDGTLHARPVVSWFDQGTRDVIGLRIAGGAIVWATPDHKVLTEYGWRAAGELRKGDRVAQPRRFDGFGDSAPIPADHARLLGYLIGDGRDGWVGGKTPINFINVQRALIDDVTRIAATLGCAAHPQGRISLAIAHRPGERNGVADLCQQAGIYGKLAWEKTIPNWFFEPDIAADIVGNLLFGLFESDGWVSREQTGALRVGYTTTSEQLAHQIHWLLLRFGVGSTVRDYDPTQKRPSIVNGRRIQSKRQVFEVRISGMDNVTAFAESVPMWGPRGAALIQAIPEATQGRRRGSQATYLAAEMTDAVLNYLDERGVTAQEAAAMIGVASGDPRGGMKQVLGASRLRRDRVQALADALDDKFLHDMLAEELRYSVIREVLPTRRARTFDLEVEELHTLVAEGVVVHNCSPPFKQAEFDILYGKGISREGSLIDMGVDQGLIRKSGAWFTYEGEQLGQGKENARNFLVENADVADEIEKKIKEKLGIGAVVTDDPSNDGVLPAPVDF

| SMILES | inhibition |
| --- | --- |
| COc1cc(C(F)(F)F)nc2c(Br)c(C(C)(C)C)nn12 | 0.549% (inactive) |
| COc1ccc(N=C(C)c2sc3ccccc3c2O)cc1 | 0.51% (inactive) |
| O=C1N[C@H](Cc2ccccc2)C(=O)N[C@H]1Cc1cn(S(=O)(=O)c2ccccc2)c2ccccc12 | 2.29% (inactive) |
| O=S(=O)(Nc1ccc(O)c2ccccc12)c1ccc(OC(F)(F)F)cc1 | 95.2% (active) |
| COCc1[nH]nc2c1C(C1C=CCCC1)C(C#N)=C(N)O2 (stereo not given) | -0.266% (inactive) |
| CCOC(=O)c1ccc(NC(=O)c2cc(=O)[nH]c3ccccc23)cc1 | -5.09% (inactive) |
| CCC(c1nnnn1Cc1ccco1)N(CCc1ccccc1)Cc1cc2ccc(OC)cc2[nH]c1=O (stereo not given) | 16.5% (inactive) |
| CCOc1ccc(-n2c(SCC(N)=O)nnc2-c2ccco2)cc1 | 1.21% (inactive) |
| COCCc1nn2c(=O)cc(COC(=O)c3cc(OC)c(OC)c(OC)c3)nc2s1 | 0.818% (inactive) |
| Oc1ccc(N=Cc2sc3ccccc3c2Cl)cc1 | 34.2% (active) |
| CC(C)CC(=O)Nc1nnc(S(=O)(=O)N(C)c2ccc(Cl)cc2)s1 | -1.1% (inactive) |
| CC12CCC(C(=O)N(c3cccc(Cl)c3)C1=O)C2(C)C (stereo not given) | 2.02% (inactive) |
| COC(=O)C1=C(C)OC(N)=C(C#N)C1c1cc(OC)ccc1OC (stereo not given) | -1.82% (inactive) |
| CN(C)S(=O)(=O)c1ccc(C(=O)NCCN=C2NS(=O)(=O)c3ccccc32)cc1 | -1.53% (inactive) |
| CCc1ccc2c(c1)cc(CN(C(=S)Nc1ccccc1Cl)C1CC1)c1nnnn12 | -0.332% (inactive) |
| COC(=O)c1sc(-c2ccc(C(C)(C)C)cc2)cc1NC(=O)/C=C/C(=O)O | 88.1% (active) |
| CN(C)S(=O)(=O)c1ccc2oc(SCC(=O)Nc3ccccc3F)nc2c1 | -2.69% (inactive) |
| O=C(c1ccc(Cl)cc1)c1cnc(Nc2ccccc2)s1 | -1.16% (inactive) |
| C=CS(=O)c1sc(Cl)c(N2CCOCC2)c1[N+](=O)[O-] (stereo not given) | 33.8% (active) |
| Cc1ccc(SC(CC(=O)c2ccc(C(C)(C)C)cc2)C(=O)O)cc1 (stereo not given) | 8.11% (inactive) |
| COc1ccc(NC(=O)c2cnc(NS(=O)(=O)c3ccccc3)nc2)cc1 | 0.334% (inactive) |
| Cn1c(=O)c2c(-c3cccc(Br)c3)c(C#N)c(N)nc2n(C)c1=O | -11.9% (inactive) |
| NC(=O)C1CCN(C(=O)c2ccc(-c3ccccc3)cc2)CC1 | -3.02% (inactive) |

| SMILES | inhibition |
| --- | --- |
| CCN(C(=O)CSc1nnc(-c2ccc(OC(F)F)cc2)n1N)C1CCS(=O)(=O)C1 (stereo not given) | -2.58% (inactive) |
| COC(=O)c1ccc(-n2cnc3ccccc32)nc1 | -0.81% (inactive) |
| CCOC(=O)c1c(NC(=O)CCl)sc(C(=O)N(CC)CC)c1C | 46.7% (active) |
| O=C(Cc1ccc2c(c1)CCCC2)Nc1ccccc1Cl | 5.79% (inactive) |
| CC(=O)N1CC(=O)N(CC(=O)Nc2ccc(Br)cc2)C1=S | -3.4% (inactive) |
| COC(=O)c1cn(C(=O)c2ccc(Cl)cc2)c2ccccc12 | -1.64% (inactive) |
| Cc1ccccc1C(CC(=O)c1cccs1)C(C#N)C#N (stereo not given) | 63.2% (active) |
| O=C(N/N=C/c1ccc2c(c1)OCO2)C(=O)N1CCCC1 | -2.18% (inactive) |
| COc1ccc(CN(C)C(=O)CC(c2ccccc2)c2ccccc2)cc1 | 12% (inactive) |
| CCc1c(-c2ccccc2)nc(N)c(C#N)c1-c1cccs1 | 4.71% (inactive) |
| O=C(CCNS(=O)(=O)c1cccs1)N1CCN(c2ccc(F)cc2)CC1 | -0.494% (inactive) |
| COC(=O)c1nc(NC(=O)c2ccc(F)cc2)n[nH]1 | 22.9% (inactive) |
| CCSc1ncc(Cl)c(C(=O)Nc2cc(C)ccc2C)n1 | -2.65% (inactive) |
| O=C(Oc1ccccc1C(=S)N1CCCCC1)c1cc([N+](=O)[O-])cc([N+](=O)[O-])c1 | 28.1% (inactive) |
| O=[N+]([O-])c1ccc2nc(-c3ccccn3)[nH]c2c1 | 0.606% (inactive) |
| COc1cccc(OCCCN2CCCCCC2)c1 | -1.65% (inactive) |
| COC(=O)[C@H]1[C@H]2C[C@H]3c4[nH]c5ccccc5c4CCN3C[C@@H]2CC[C@@H]1O | 0.605% (inactive) and -6.9% (inactive) |
| COc1ccc2sc(N(CCCN(C)C)C(=O)c3ccc(S(=O)(=O)N(C)C4CCCCC4)cc3)nc2c1 | 2.28% (inactive) |
| Nc1[nH]c(=S)nc2nc(-c3ccccc3)c(-c3ccccc3)nc12 | -3.24% (inactive) |
| CCN1CCN(c2ccc(NC(=O)c3cnccn3)cc2)CC1 | -0.413% (inactive) |
| O=C(C1CCN(Cc2ccc(Cl)cc2)CC1)N1CCN(Cc2ccc3c(c2)OCO3)CC1 | -0.0543% (inactive) |
| CCC1=C(C(=O)OC)C(c2cc(OC)ccc2OC)C(C#N)=C(N)O1 (stereo not given) | -1.35% (inactive) |
| COc1ccc(-c2csc(Cc3nc(O)cs3)n2)cc1 | 8.96% (inactive) |

| SMILES | inhibition |
| --- | --- |
| CC1=NN(c2ccc(Cl)c(C(=O)O)c2)C(=O)/C1=C/c1ccc(-c2ccccc2[N+](=O)[O-])o1 | 7.48% (inactive) |
| Cc1ccc(Nc2ccc(C(N)=O)cc2[N+](=O)[O-])cc1 | 2.38% (inactive) |
| COc1ccc(-c2csc(Nc3ccc(O)cc3)n2)cc1 | 33.3% (active) |
| Cn1c(SCC(=O)c2ccccc2)ncc(C(=O)Nc2ccc(F)cc2)c1=O | -0.487% (inactive) |
| O=C(O)/C=C/C(=O)Nc1ccc(F)cc1F | 0.519% (inactive) |
| N#Cc1nc(N)nc(N(c2ccccc2)c2ccccc2)n1 | 37.4% (active) |
| Cc1[nH]c2ccccc2c1C(=O)CN1CCCC(C)C1 (stereo not given) | -2.48% (inactive) |
| S=C(NCC1COc2ccccc2O1)Nc1ccc(Br)cc1 (stereo not given) | 2.68% (inactive) |
| O=S(=O)(Nc1ccccn1)c1ccc(Oc2ccccc2)cc1 | -0.988% (inactive) |
| Cc1oc2cc([N+](=O)[O-])c(O)c([N+](=O)[O-])c2c1C(=O)c1ccc(Br)cc1 | 41.5% (active) |
| CC(=O)N(Cc1cc(=O)[nH]c2ccccc12)c1ccc(C)cc1C | 2.74% (inactive) |
| O=C(CCN1C(=O)/C(=C/c2cccs2)SC1=S)NNC(=O)c1cccc(O)c1 | -2.74% (inactive) |
| C/C(N)=C(/C#N)C(=O)COC(=O)C1=NN(c2ccccc2)C(=O)CC1 | -0.739% (inactive) |
| COc1ccc(-c2[nH]nc3c2C(c2ccncc2)C(C#N)=C(N)O3)cc1 (stereo not given) | 69.7% (active) |
| CSc1nnc(NC(=O)c2nc(S(=O)(=O)Cc3ccc(C)cc3)ncc2Cl)s1 | 82.8% (active) |
| Cc1cc(C)nc(SCc2nnc(SCC(=O)OC3CCCCC3)o2)n1 | 0.246% (inactive) |
| CCC(C)N(C(=O)Cn1nc(C)c([N+](=O)[O-])c1C)C1CCS(=O)(=O)C1 (stereo not given) | 2.19% (inactive) |
| CC(=O)Oc1ccc(N(C(C)=O)S(=O)(=O)c2ccc3ccccc3c2)cc1Br | 36.3% (active) |
| Cc1cc(=O)n2nc(N3CCC(C(=O)Nc4c(F)c(F)c(F)c(F)c4F)CC3)sc2n1 | 0.056% (inactive) |
| Cc1cc(C)cc(NC(=O)C2CCN(c3nc(C)cc(C)n3)CC2)c1 | -1.54% (inactive) |
| Cc1nn(-c2ccc([N+](=O)[O-])cc2)c(N)c1-c1ccccc1 | 0.233% (inactive) |
| CN(C)c1ccc(NC(=O)c2ccncc2)c2ccccc12 | 32.8% (active) |
| COc1cccc(NC(=O)CN(C)C(=O)c2ccccc2CCc2ccccc2)c1 | 5.79% (inactive) |

| SMILES | inhibition |
| --- | --- |
| C#CCN1C(=O)C(O)(CC(=O)c2cc(OC)ccc2OC)c2ccccc21 (stereo not given) | 2.4% (inactive) |
| CN1CCc2nc(SC(C(=O)O)c3ccccc3)c(C#N)c(-c3cccs3)c2C1 (stereo not given) | 34.8% (active) |
| CCC(C)NC(=O)CCCc1ccccc1 (stereo not given) | -3.16% (inactive) |
| O=C(CCCN=C1NS(=O)(=O)c2ccccc21)OCC(=O)c1ccc(F)c(F)c1 | 0.337% (inactive) |
| Cc1cc(NC(=O)CCC2COc3ccccc3O2)no1 (stereo not given) | 2.09% (inactive) |
| N=C1/C(=C/c2cccn2-c2cccc([N+](=O)[O-])c2)C(=O)N=C2SC=CN12 | -0.963% (inactive) |
| Cc1ccc(CS(=O)(=O)c2ncc(Cl)c(C(=O)Nc3nnc(C)s3)n2)cc1 | 61% (active) |
| CC(C)C(NC(=O)C1CCC(C(C)(C)C)CC1)C(=O)NCCCN1CCCCC1 (stereo not given) | 0.406% (inactive) |
| CC(C)(C)C1CCC(C(=O)NCC(c2cccs2)N2CCOCC2)CC1 (stereo not given) | 4.62% (inactive) |
| O=[N+]([O-])c1c(NCCO)cc(Sc2nc3ccccc3s2)c2nonc12 | 94.4% (active) |
| Cc1ccc(CC2C(=O)N(c3ccc(F)cc3)C(=O)C2C)cc1 (stereo not given) | -0.367% (inactive) |
| CCOC(=O)c1nc(Nc2ccc(C(=O)OC)cc2)c2ccccc2n1 | -6.39% (inactive) |
| O=C1NC(c2ccc(-c3ccccc3[N+](=O)[O-])o2)C(C(=O)c2ccc(Cl)cc2)C(O)(C(F)(F)F)N1 (stereo not given) | 45% (active) |
| COC(=O)c1sc(SC)c(S(=O)(=O)C(C)C)c1N/N=C(\C#N)S(=O)(=O)c1ccccn1 | 3.07% (inactive) |
| CC1CN(C(=O)CCC(=O)NCCCN2CCC(Cc3ccccc3)CC2)c2cc(Cl)ccc2O1 (stereo not given) | 4.67% (inactive) |
| CCn1c(=N)n(CC(=O)c2cccc(OC)c2)c2ccccc21 | 5.77% (inactive) |
| COc1cc(C(=O)NCc2ccc3c(c2)cc(C)n3C)cc(OC)c1OC | 1.47% (inactive) |
| CSc1ncc(Cl)c(C(=O)Nc2cc(C)ccc2C)n1 | -0.95% (inactive) |
| Cc1n[nH]c(C)c1S(=O)(=O)N1CCCC(C(=O)Nc2ccc(Br)cc2)C1 (stereo not given) | -13.2% (inactive) |
| O=C(Nc1ccccc1)c1nnsc1S(=O)(=O)c1ccc(Cl)cc1 | 70% (active) |
| O=S(N1CCCCCC1)C12CC3CC(CC(C3)C1)C2 (stereo not given) | -0.132% (inactive) |
